Data from PubChem BioAssay.
Values without a mark were called inactive. For part of these data: Measured potencies and affinities stand elsewhere. The source made the active and inactive calls. Unless noted, the rule behind the calls is not given here.

Legend:
[1] = antimalarial activity against Dd2 strain (AID 2302;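 active = growth inhibition above 50% at the single 2 µM test dose, taken to imply half-maximal potency below 2 µM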;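 note: 0% = DMSO untreated growth and 100% = chloroquine plus artemisinin killed control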); settings: P. falciparum Dd2 in RBCs, LDH growth readout, 72 h; at 2 µM; active compounds read high
[2] = human hepatoma cell viability loss – ATP luminescence, cytotoxicity control for P. falciparum antimalarial project, primary screen (AID 2303;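 active = inhibition above 50%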;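 note: 0% = DMSO wells and 100% = digitonin-killed cells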); settings: HepG2 viability, 24-48 h, at 10 µM, active compounds read high
[3] = molecular target: L-lactate dehydrogenase (Plasmodium falciparum (isolate CDC / Honduras)) (UniProt Q27743); assay: PfLDH activity inhibition – cell lysate, 3D7 strain, counter-screen for P. falciparum growth inhibition project (AID 2304);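 note: 0% = vehicle and 100% = reference inhibitor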; settings: P. falciparum 3D7 crude extract, LDH APAD/NBT absorbance; at 2 µM; active compounds read high
Chain of L-lactate dehydrogenase (Plasmodium falciparum (isolate CDC / Honduras)) (Q27743 whole entry, looked up): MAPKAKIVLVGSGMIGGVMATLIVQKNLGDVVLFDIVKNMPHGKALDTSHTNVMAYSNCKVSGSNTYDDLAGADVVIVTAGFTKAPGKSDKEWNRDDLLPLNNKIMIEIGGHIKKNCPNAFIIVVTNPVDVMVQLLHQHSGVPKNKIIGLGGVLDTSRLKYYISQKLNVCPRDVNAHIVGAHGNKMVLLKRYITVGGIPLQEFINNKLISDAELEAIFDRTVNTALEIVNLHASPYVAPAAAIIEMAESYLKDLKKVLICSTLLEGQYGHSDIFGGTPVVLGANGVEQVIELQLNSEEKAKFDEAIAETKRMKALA

[4] = inhibition of 3D7 malaria parasite growth – strain 3D7 (AID 2306);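 note: 0% = DMSO wells and 100% = chloroquine plus artemisinin control wells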; settings: P. falciparum 3D7 erythrocytic growth, LDH absorbance, 72 h; at 2 µM; active compounds read high
[5] = molecular target: Calcium-dependent protein kinase 1 (Plasmodium falciparum (isolate 3D7)) (UniProt P62344); assay: PfCDPK1 kinase inhibitors, biochemical, TCAMS library (AID 1159585; cut-off not given, nearly all actives have IC50 up to about 0.98 µM;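 note: inhibitors leave more ATP so luminescence rises with inhibition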); settings: recombinant PfCDPK1, Kinase-Glo ATP depletion luminescence
Chain of Calcium-dependent protein kinase 1 (Plasmodium falciparum (isolate 3D7)) (P62344 whole entry, looked up): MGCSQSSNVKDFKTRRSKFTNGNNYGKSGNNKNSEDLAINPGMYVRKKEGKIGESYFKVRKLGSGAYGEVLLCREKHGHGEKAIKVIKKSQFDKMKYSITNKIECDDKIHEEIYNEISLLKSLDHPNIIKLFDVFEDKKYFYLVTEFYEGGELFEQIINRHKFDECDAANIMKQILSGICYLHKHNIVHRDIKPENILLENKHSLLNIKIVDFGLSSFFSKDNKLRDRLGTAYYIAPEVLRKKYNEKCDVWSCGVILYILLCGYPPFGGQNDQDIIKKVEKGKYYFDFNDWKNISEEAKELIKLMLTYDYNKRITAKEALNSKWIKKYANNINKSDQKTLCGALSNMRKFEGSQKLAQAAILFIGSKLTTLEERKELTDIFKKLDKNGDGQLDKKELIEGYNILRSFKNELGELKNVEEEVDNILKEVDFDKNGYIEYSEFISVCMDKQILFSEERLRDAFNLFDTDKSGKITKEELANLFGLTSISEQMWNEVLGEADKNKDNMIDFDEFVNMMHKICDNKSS

[6] = molecular target: Plasmodium falciparum protein kinase 6 (PK6, PF3D7_1337100) (UniProt Q8IDW1); assay: PfPK6 kinase inhibitors, biochemical, TCAMS library (AID 1159586); settings: recombinant PfPK6, Kinase-Glo ATP depletion luminescence
Chain of Plasmodium falciparum protein kinase 6 (PK6, PF3D7_1337100) (Q8IDW1 1-305): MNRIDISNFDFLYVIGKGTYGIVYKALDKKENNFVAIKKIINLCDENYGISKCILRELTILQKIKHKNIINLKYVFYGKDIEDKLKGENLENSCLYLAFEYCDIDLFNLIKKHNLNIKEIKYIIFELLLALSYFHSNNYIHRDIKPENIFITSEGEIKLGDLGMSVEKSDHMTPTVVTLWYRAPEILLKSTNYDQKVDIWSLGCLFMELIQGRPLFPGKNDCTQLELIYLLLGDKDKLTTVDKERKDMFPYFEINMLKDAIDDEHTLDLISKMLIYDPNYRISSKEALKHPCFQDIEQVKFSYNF

[7] = molecular target: Protein kinase 7 (PK7), Plasmodium falciparum 3D7 (PF3D7_0213400) (UniProt Q7YTF7); assay: inhibition of Plasmodium PK7 catalytic activity – biochemical, TCAMS antimalarial set, Kinase-Glo luminescence (AID 1159587); settings: recombinant PfPK7, Kinase-Glo ATP depletion luminescence
Chain of Protein kinase 7 (PK7), Plasmodium falciparum 3D7 (PF3D7_0213400) (Q7YTF7 1-343): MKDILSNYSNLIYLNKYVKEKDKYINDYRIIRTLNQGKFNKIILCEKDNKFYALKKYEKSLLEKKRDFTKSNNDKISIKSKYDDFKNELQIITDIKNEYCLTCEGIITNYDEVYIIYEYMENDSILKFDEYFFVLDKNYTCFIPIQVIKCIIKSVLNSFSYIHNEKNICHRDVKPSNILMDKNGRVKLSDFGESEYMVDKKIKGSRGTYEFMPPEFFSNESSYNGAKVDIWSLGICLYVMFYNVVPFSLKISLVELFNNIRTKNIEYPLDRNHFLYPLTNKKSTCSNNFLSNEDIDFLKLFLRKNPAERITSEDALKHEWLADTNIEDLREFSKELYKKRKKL

[8] = molecular target: Calcium-dependent protein kinase 4 (Plasmodium falciparum (isolate 3D7)) (UniProt Q8IBS5); assay: PfCDPK4 kinase inhibitors, biochemical, TCAMS library (AID 1159588; cut-off not given, nearly all actives have IC50 up to about 0.91 µM); settings: recombinant PfCDPK4, Kinase-Glo ATP depletion luminescence
Chain of Calcium-dependent protein kinase 4 (Plasmodium falciparum (isolate 3D7)) (Q8IBS5 whole entry, looked up): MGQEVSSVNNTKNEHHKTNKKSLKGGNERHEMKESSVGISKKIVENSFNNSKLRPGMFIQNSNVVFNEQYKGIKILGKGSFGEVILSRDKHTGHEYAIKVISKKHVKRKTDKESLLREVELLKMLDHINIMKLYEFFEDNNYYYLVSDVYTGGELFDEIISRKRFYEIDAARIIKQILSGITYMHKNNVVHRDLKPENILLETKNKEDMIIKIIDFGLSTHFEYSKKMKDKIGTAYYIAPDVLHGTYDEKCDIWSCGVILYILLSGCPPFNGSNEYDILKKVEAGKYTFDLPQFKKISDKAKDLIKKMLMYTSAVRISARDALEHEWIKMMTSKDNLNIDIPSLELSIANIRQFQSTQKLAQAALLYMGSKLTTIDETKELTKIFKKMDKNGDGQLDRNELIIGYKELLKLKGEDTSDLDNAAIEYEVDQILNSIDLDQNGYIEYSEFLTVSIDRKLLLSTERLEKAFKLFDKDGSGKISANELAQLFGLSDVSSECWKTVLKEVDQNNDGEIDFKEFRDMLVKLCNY

SMILES | growth inhibition [1] | inhibition [2] | inhibition [3] | growth inhibition [4] | outcome [5] | outcome [6] | outcome [7] | outcome [8]
O=C(c1ccccc1F)N(Cc1ccc(Cl)cc1)c1ccccn1 | 58% (active) | -3% | 1% | 84% (active) | inactive | inactive | inactive | inactive
Cn1c(=N)n(CC(=O)OCc2ccc(OCc3ccccc3)cc2)c2ccccc21 | 74% (active) | 5% | -5% | 100% (active) | inactive | inactive | inactive | inactive
CCCCN(Cc1cccc(C(F)(F)F)c1Cl)c1ccc(C(O)(C(F)(F)F)C(F)(F)F)cc1 | 55% (active) | 10% | -3% | 91% (active) | inactive | inactive | inactive | inactive
c1cc(-c2ccc(CNCCCn3ccnc3)cc2)cc(-c2nc3ccccc3[nH]2)c1 | 100% (active) | 17% | 5% | 101% (active) | inactive | inactive | inactive | inactive
CC[C@H](C)CNC(=O)c1cncc(-c2cccc(CNCCCc3ccccc3)c2)c1 | 0% | 9% | 1% | 95% (active) | inactive | inactive | inactive | inactive
O=C(Nc1ccc2c(c1)CCC2)c1ccc(CN2CCCN(Cc3cccc(O)c3)CC2)cc1 | 46% | 45% | -1% | 88% (active) | inactive | inactive | inactive | inactive
O=C(Nc1cccc(CN2CCN(Cc3ccc(O)cc3)CC2)c1)c1cc2ccccc2s1 | 26% | 15% | -4% | 100% (active) | inactive | inactive | inactive | inactive
Cc1ccccc1C1CCN(C2CCC(NC(=O)c3cc4cc(C(C)C)ccc4[nH]3)CC2)CC1 (configuration not stated) | 100% (active) | 100% (active) | -3% | 99% (active) | inactive | inactive | inactive | inactive
Cc1cc(Nc2ccncc2)n2nc(C)c(-c3ccccc3Cl)c2n1 | 93% (active) | 2% | 4% | 99% (active) | inactive | inactive | inactive | inactive
CCCc1cc(Cc2cnc(N)nc2N)cc(CCC)c1OCCCCC(=O)OCC | -3% | 1% | 4% | 93% (active) | inactive | inactive | inactive | inactive
COc1ccccc1C1CN(Cc2coc3ccccc3c2=O)Cc2ccccc2O1 (configuration not stated) | 61% (active) | 4% | 2% | 87% (active) | inactive | inactive | inactive | inactive
Cn1nc(-c2ccc(S(=O)(=O)N3CCC(CCN4CCC(c5c[nH]c6ccccc56)CC4)CC3)s2)cc1C(F)(F)F | 22% | 40% | 4% | 94% (active) | inactive | inactive | inactive | inactive
O=C(Nc1ccc(-c2cccc(-c3nc4ccccc4[nH]3)c2)cc1)c1cnn2cccnc12 | 36% | 64% (active) | -1% | 99% (active) | inactive | inactive | inactive | inactive
CCCC(CC)n1ccc2c3c(N)nc(N)nc3ccc21 (configuration not stated) | 97% (active) | 67% (active) | 0% | 94% (active) | inactive | inactive | inactive | inactive
O=C(Nc1cccc(CN2CCCN(Cc3ccsc3)CC2)c1)c1ccc(-c2ccccc2)cc1 | 11% | 30% | -4% | 90% (active) | inactive | inactive | inactive | inactive
CCN(CC)CCCC(C)N=C(Nc1ccc(C#N)cc1O)Nc1ccccc1Br (configuration not stated) | -2% | 4% | 2% | 89% (active) | inactive | inactive | inactive | inactive
CN1CCN(c2ccc(Nc3c(C(N)=O)cnc4cc(-c5ccoc5)ccc34)cc2)CC1 | 99% (active) | 14% | -3% | 101% (active) | inactive | inactive | inactive | inactive
CC(C)NC(=O)c1cccc(-c2cccc(OCCN3CCSCC3c3ccccc3)c2)c1 (configuration not stated) | 45% | 24% | 2% | 89% (active) | inactive | inactive | inactive | inactive
Cc1[nH]cc(Br)c(=O)c1-c1ccc(Oc2ccccc2)cc1 | 96% (active) | -5% | -6% | 97% (active) | inactive | inactive | inactive | inactive
Fc1cccc(Nc2nc(NCc3ccc(OCc4ccccc4)cc3)nc(Nc3cccc(F)c3)n2)c1 | 14% | 5% | 1% | 84% (active) | inactive | inactive | inactive | inactive

SMILES | growth inhibition [1] | inhibition [2] | inhibition [3] | growth inhibition [4] | outcome [5] | outcome [6] | outcome [7] | outcome [8]
O=[N+]([O-])c1cc2c(cc1C=NNc1nc(Nc3ccccc3)nc(Nc3ccccc3)n1)OCO2 | 46% | -8% | -2% | 98% (active) | inactive | inactive | inactive | inactive
CCCCCC(C)c1cc(O)c2c(c1)OC(C)(C)C=C2C1=CCN(Cc2ccccc2)CC1 (configuration not stated) | 96% (active) | 13% | -5% | 96% (active) | inactive | inactive | inactive | inactive
Oc1c(Cl)cc(Nc2nccc(Nc3ccc(Oc4ccccc4)cc3)n2)cc1Cl | 26% | 8% | -5% | 99% (active) | inactive | inactive | inactive | inactive
CCOC(=O)c1[nH]c2cc(Cl)cc(Cl)c2c1/C=C/C(=O)Nc1ccc(-c2cnc(NC(C)=O)[nH]2)cc1 | 65% (active) | 45% | -3% | 100% (active) | inactive | inactive | inactive | inactive
O=C(NC1CCN(Cc2ccc(Cl)cc2)CC1)c1cn(-c2ccccc2)nc1-c1cccnc1 | 9% | 13% | -2% | 93% (active) | inactive | inactive | inactive | inactive
Cc1nc(-c2ccc(-c3ccc(C(=O)Nc4ccc(-n5ccnc5)c(N5CCN(C)CC5)c4)cc3)c(C)c2)no1 | 100% (active) | 34% | 2% | 100% (active) | inactive | inactive | inactive | inactive
COc1cc(CNC[C@@H](O)[C@H](Cc2ccccc2)NC(=O)c2cc(C3CCCC3)cc(N3CCCC3=O)c2)cc(OC)c1 | 76% (active) | 16% | 6% | 97% (active) | inactive | inactive | inactive | inactive
COc1ccc(O)c(C(=O)c2cc(C(=O)NC3CCCCC3)c(=O)n(C3CCCCC3)c2)c1 | 62% (active) | 8% | 3% | 99% (active) | inactive | inactive | inactive | inactive
Cn1cc(CN2CCC(OC(c3ccccc3)c3ccc(Cl)cc3)CC2)cn1 (configuration not stated) | 61% (active) | 39% | 5% | 94% (active) | inactive | inactive | inactive | inactive
O=C(NCCCCN1CCC(c2ccc3c(c2OCc2ccncc2)CCCC3)CC1)c1ccc(-c2ccc(C(F)(F)F)cc2)cc1 | 92% (active) | 96% (active) | 3% | 101% (active) | inactive | inactive | inactive | inactive
COc1c(C2CCN(CCCCNC(=O)c3ccc(-c4ccc(Cl)cc4)c(OCCN(C)C)c3)CC2)ccc2c1CCCC2 | 86% (active) | 100% (active) | 2% | 101% (active) | inactive | inactive | inactive | inactive
COc1ccc2nccc([C@@H](O)CN3CCC(NCc4cc5ccccc5[nH]4)CC3)c2c1 | 41% | 75% (active) | 4% | 92% (active) | inactive | inactive | inactive | inactive
CCc1c(CCNCCCCCCNCCc2ccc(Br)cc2)ccc(OC)c1OC | 14% | 100% (active) | 0% | 99% (active) | inactive | inactive | inactive | inactive
CC1CN(c2ccc(NC(=O)c3ccc(F)cc3)cc2)CCN1Cc1cccc(F)c1 (configuration not stated) | 76% (active) | 11% | 2% | 81% (active) | inactive | inactive | inactive | inactive
CN(C)CCNC(=O)N1CCCN(c2ncnc3cc(-c4ccc(Cl)cc4)sc23)CC1 | 21% | 41% | 4% | 98% (active) | inactive | inactive | inactive | inactive
CCC(C)C#Cc1c(C)nc(N)nc1N (configuration not stated) | -4% | 53% (active) | 3% | 96% (active) | inactive | inactive | inactive | inactive
CCCCCCN1CCCN(Cc2ccc(C(=O)Nc3ccc(C(C)(C)C)cc3)cc2)CC1 | 32% | 53% (active) | -3% | 100% (active) | inactive | inactive | inactive | inactive
CNc1nc(NN=Cc2cc([N+](=O)[O-])c(Cl)cc2Cl)nc(Nc2cccc(C(F)(F)F)c2)n1 | 97% (active) | 13% | 9% | 100% (active) | inactive | inactive | inactive | inactive
CC(C)Oc1cc2c(cc1NS(=O)(=O)c1ccc(-c3cccs3)cc1)CCN(C)CC2 | 9% | 9% | -4% | 88% (active) | inactive | inactive | inactive | inactive
